# Data from PubChem BioAssay.
# Values joined by “and” are separate entries in the source; they are usually repeats but may differ in a detail not shown here. Equal values may be shown once. Results filed as inconclusive are left out. Active and inactive are the calls of the source. Unless noted, no cut-off is given here; in the data, nearly all actives have AC50 up to about 26 µM. Non-standard residues stand in square brackets, D forms with d. Residues, ends and D or L forms follow the SMILES beside them. pGlu = O=C1CC[C@@H](C(=O)O)N1; Thz = O=C(O)[C@@H]1CSCN1
# What was measured:
# [1] = test system: Neuropilin-2 / VEGF-C interaction (human); test: inhibitors of NRP2–VEGF-C binding, biochemical, microplate binding format, z-score (AID 743281; call rule not given here); settings: microplate NRP2/VEGF-C binding assay; stronger effect = lower value
# [2] = growth inhibition of DIPG glioma cells, dose response, cell-based, SU-DIPG-XIII, MIPE4.0, CellTiter-Glo, qHTS (AID 1347061; cut-off not given, nearly all actives have AC50 up to about 37 µM;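 note: cells exposed to compound for 48 hours before readout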); settings: SU-DIPG-XIII viability, CellTiter-Glo ATP luminescence
# [3] = growth inhibition of DIPG glioma cells, dose response, cell-based, JHH-DIPG-1, MIPE4.0, CellTiter-Glo, qHTS (AID 1347062; cut-off not given, nearly all actives have AC50 up to about 27 µM;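 for AC50: cells exposed to compound for two days before readout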); settings: JHH-DIPG-1 viability, CellTiter-Glo ATP luminescence
# [4] = growth inhibition of DIPG glioma cells, dose response, cell-based, SU-DIPG-IV, MIPE4.0, CellTiter-Glo, qHTS (AID 1347063; cut-off not given, nearly all actives have AC50 up to about 30 µM;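 note: compound exposure lasted 48 hours before the viability readout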); settings: SU-DIPG-IV viability, CellTiter-Glo ATP luminescence
# [5] = SU-DIPG-VI glioma cell viability, MIPE4.0 library, CellTiter-Glo luminescence, qHTS (AID 1347066; cut-off not given, nearly all actives have AC50 up to about 30 µM;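 note: cells exposed to compound for 48 hours before readout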); settings: CellTiter-Glo ATP luminescence
# [6] = molecular target: NAD(+) hydrolase SARM1 (Homo sapiens) (UniProt Q6SZW1); test: SARM1 TIR NADase inhibitors, cell lysate, NAD-Glo luminescence (AID 1508614;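 active = compound whose remaining NAD level is above about 45 nM, limit read from the data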;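 note: higher remaining NAD means stronger inhibition of SARM1 NADase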); settings: SAM-TIR HEK293T lysate NADase, at 1 µM, stronger effect = higher value
# [7] = viability rescue of complex I mutant cybrids, primary screen, cell-based, galactose medium, ATP luminescence (AID 1645843;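 active = z-score of at least 1.8 in each of two replicates, scored against plate mean and spread of sample wells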;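 note: positive z means more ATP and so rescue of galactose-driven cybrid death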); settings: complex I mutant cybrid cells, 72 h, stronger effect = higher value
# [8] = growth inhibition of DIPG glioma cells, dose response, cell-based, SU-DIPG-XIII, MIPE5.0, CellTiter-Glo, qHTS (AID 1347064; cut-off not given, nearly all actives have AC50 up to about 23 µM); settings: SU-DIPG-XIII viability, CellTiter-Glo ATP luminescence
# [9] = viability loss in pontine glioma line – cell-based, SU-DIPG-XXV, MIPE5.0, CellTiter-Glo, qHTS, dose response (AID 1347065); settings: CellTiter-Glo ATP luminescence;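 note: cells exposed to compound for 48 hours before ATP readout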
# [10] = JHH-DIPG-1 glioma cell viability, MIPE5.0 library, CellTiter-Glo luminescence, qHTS (AID 1347067); settings: JHH-DIPG-1 glioma viability, CellTiter-Glo ATP luminescence;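 note: cells exposed to compound for 48 hours before readout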
# [11] = SU-DIPG-XXV glioma cell viability, MIPE5.0 library, qHTS (AID 1347068; cut-off not given, nearly all actives have IC50 up to about 30 µM)
# [12] = phospholipid biosynthesis inhibitors in animal cells, primary screen, cell-based, LOPAC library, screen 4 (AID 1347384; call rule not given here); settings: phospholipid biosynthesis inhibition screen, at 10 µM
# [13] = growth inhibition of DIPG glioma cells, dose response, cell-based, SU-DIPG-XVII, MIPE5.0, CellTiter-Glo, qHTS (AID 1347060); settings: SU-DIPG-XVII viability, CellTiter-Glo ATP luminescence;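 for AC50: cells exposed to compound for 48 hours before viability readout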
# [14] = modifiers of HSF1 nuclear foci, imaging, Selleck Cancer Library (AID 1347162; in the data active = plate-normalised HSF1 focus index below about 0.46); settings: human cells, at 10 µM; SSMD: measured here: HSF1 foci SSMD mean; cell count: measured here: cell number; plate-normalised HSF1 focus index: stronger effect = lower value
# Chain of NAD(+) hydrolase SARM1 (Homo sapiens) (Q6SZW1 whole entry, looked up): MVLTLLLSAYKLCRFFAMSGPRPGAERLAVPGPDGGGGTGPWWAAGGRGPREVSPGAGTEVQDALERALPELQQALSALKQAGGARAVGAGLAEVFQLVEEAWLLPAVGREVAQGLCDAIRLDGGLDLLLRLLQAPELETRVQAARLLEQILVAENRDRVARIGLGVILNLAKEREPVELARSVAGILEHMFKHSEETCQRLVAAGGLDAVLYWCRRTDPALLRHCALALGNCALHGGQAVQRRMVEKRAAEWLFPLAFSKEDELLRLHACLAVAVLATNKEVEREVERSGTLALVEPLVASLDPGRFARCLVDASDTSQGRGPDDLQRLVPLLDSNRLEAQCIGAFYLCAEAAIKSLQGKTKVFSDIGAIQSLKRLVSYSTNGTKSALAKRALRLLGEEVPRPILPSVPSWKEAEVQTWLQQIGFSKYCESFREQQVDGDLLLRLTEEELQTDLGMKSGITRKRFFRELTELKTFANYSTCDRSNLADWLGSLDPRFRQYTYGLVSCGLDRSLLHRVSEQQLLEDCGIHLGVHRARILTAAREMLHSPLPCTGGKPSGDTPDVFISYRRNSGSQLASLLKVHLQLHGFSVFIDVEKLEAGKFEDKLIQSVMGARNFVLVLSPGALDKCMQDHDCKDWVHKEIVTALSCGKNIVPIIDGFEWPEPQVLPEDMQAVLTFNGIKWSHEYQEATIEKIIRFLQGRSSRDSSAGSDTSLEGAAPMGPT
compound,measurement,setting,value
CN(C)CCc1c[nH]c2ccc(Cn3cncn3)cc12,outcome,[1],inactive
same,outcome,[2],inactive
same,AC50,[3],20.9 µM (active)
same,AC50,[4],20.9 µM (active)
same,outcome,[5],inactive
same,remaining NAD,[6],10 nM (inactive)
same,z-score,[7],0.12 (inactive)
Cc1cnc(C(=O)NCCc2ccc(S(=O)(=O)NC(=O)NC3CCCCC3)cc2)cn1,outcome,[3],inactive
same,outcome,[8],inactive
same,outcome,[9],inactive
same,outcome,[5],inactive
same,outcome,[10],inactive
same,outcome,[11],inactive
same,outcome,[12],inactive
same,remaining NAD,[6],10 nM (inactive)
same,z-score,[7],1.17 (inactive) and 0.66 (inactive) and 1.06 (inactive)
CN/C(=C\[N+](=O)[O-])NCCSCc1csc(CN(C)C)n1,z-score,[1],0.209 (inactive)
same,remaining NAD,[6],10 nM (inactive)
CN1CC(=O)N2[C@H](c3ccc4c(c3)OCO4)c3[nH]c4ccccc4c3C[C@@H]2C1=O,z-score,[1],1.08 (inactive)
same,outcome,[13],inactive
same,outcome,[2],inactive
same,outcome,[3],inactive
same,outcome,[4],inactive
same,outcome,[8],inactive
same,outcome,[9],inactive
same,outcome,[5],inactive
same,outcome,[10],inactive
same,outcome,[11],inactive
same,remaining NAD,[6],10 nM (inactive)
CSc1nc2cc(Oc3cccc(Cl)c3Cl)c(Cl)cc2[nH]1,z-score,[1],0.432 (inactive)
same,z-score,[7],-1.88 (inactive)
CN(C)CCCC1(c2ccc(F)cc2)OCc2cc(C#N)ccc21 (configuration not stated),z-score,[1],0.0126 (inactive)
same,outcome,[4],inactive
same,outcome,[5],inactive
same,outcome,[12],inactive
same,remaining NAD,[6],10 nM (inactive)
NCC(O)c1ccc(O)c(O)c1 (configuration not stated),outcome,[12],inactive
same,z-score,[7],-1.48 (inactive) and -0.825 (inactive)
CC(C)NCC(O)c1ccc(NS(C)(=O)=O)cc1 (configuration not stated),z-score,[1],-0.291 (inactive)
same,outcome,[13],inactive
same,outcome,[3],inactive
same,outcome,[4],inactive
same,outcome,[8],inactive
same,outcome,[9],inactive
same,outcome,[5],inactive
same,outcome,[10],inactive
same,outcome,[11],inactive
same,outcome,[12],inactive
same,remaining NAD,[6],10 nM (inactive)
O=C1CN2Cc3c(ccc(Cl)c3Cl)N=C2N1,outcome,[1],inactive
same,outcome,[13],inactive
same,outcome,[2],inactive
same,outcome,[3],inactive
same,outcome,[8],inactive
same,outcome,[9],inactive
same,outcome,[10],inactive
same,outcome,[11],inactive
same,SSMD,[14],2.08 and 2.35
same,cell count,[14],7390 and 7000
same,plate-normalised HSF1 focus index,[14],1.08 (inactive) and 1.14 (inactive)
same,remaining NAD,[6],10 nM (inactive)
same,z-score,[7],0.465 (inactive) and 0.535 (inactive)
CCCCN1CCCC1CNC(=O)c1cc(C#N)c2ccccc2c1OC (configuration not stated),z-score,[1],1.01 (inactive)
same,z-score,[7],-0.605 (inactive) and -0.3 (inactive)
CC(Cc1ccc(O)c(O)c1)(NN)C(=O)O (configuration not stated),outcome,[13],inactive
same,outcome,[2],inactive
same,outcome,[3],inactive
same,outcome,[4],inactive
same,outcome,[8],inactive
same,outcome,[9],inactive
same,outcome,[5],inactive
same,outcome,[10],inactive
same,z-score,[7],-1.27 (inactive)
C[C@H]1O[C@H](O[C@H]2[C@H](O)[C@@H](O)[C@@H](O[C@H]3[C@H](O)[C@@H](O)C(O)O[C@@H]3CO)O[C@@H]2CO)[C@H](O)[C@@H](O)[C@@H]1N[C@H]1C=C(CO)[C@@H](O)[C@H](O)[C@H]1O (some centres not stated),z-score,[1],-1.33 (inactive)
same,outcome,[13],inactive
same,outcome,[2],inactive
same,outcome,[3],inactive
same,outcome,[9],inactive
same,outcome,[5],inactive
same,outcome,[10],inactive
same,outcome,[11],inactive
same,remaining NAD,[6],10 nM (inactive)
CNCC[C@@H](Oc1ccccc1C)c1ccccc1,z-score,[1],0.0903 (inactive)
same,remaining NAD,[6],10 nM (inactive)
same,z-score,[7],-0.26 (inactive)
C/C(=C\C(=O)OCCCCCCCCC(=O)O)C[C@@H]1OC[C@H](C[C@@H]2O[C@H]2[C@@H](C)[C@H](C)O)[C@@H](O)[C@H]1O,remaining NAD,[6],10 nM (inactive)
same,z-score,[7],-1.42 (inactive)
O=C1CC[C@@H](C(=O)N2CSC[C@H]2C(=O)O)N1 ([pGlu]-[Thz]-OH),z-score,[1],-0.307 (inactive)
same,remaining NAD,[6],10 nM (inactive)
Cc1cc2c(s1)Nc1ccccc1N=C2N1CCN(C)CC1,outcome,[1],inactive
same,outcome,[13],inactive
same,outcome,[2],inactive
same,outcome,[3],inactive
same,outcome,[8],inactive
same,outcome,[9],inactive
same,outcome,[5],inactive
same,AC50,[10],1.18 µM (active)
same,outcome,[11],inactive
same,outcome,[12],inactive
same,remaining NAD,[6],10 nM (inactive)
same,z-score,[7],-0.17 (inactive) and -0.015 (inactive)
COc1nc(C)nc(Cl)c1NC1=NCCN1,z-score,[1],-0.63 (inactive)
same,AC50,[13],23.5 µM (active)
same,outcome,[2],inactive
same,outcome,[3],inactive
same,outcome,[4],inactive
same,outcome,[8],inactive
same,outcome,[9],inactive
same,outcome,[5],inactive
same,outcome,[11],inactive
same,outcome,[12],inactive
same,z-score,[7],0.36 (inactive) and 1.01 (inactive) and 0.165 (inactive)
CCN(CC)CC#CCOC(=O)C(O)(c1ccccc1)C1CCCCC1 (configuration not stated),outcome,[2],inactive
same,outcome,[3],inactive
same,outcome,[4],inactive
same,outcome,[5],inactive
same,outcome,[12],inactive
same,remaining NAD,[6],10 nM (inactive)
same,z-score,[7],-1.22 (inactive) and -1.39 (inactive)
CN1[C@@H]2CCC[C@H]1CC(NC(=O)c1nn(C)c3ccccc13)C2 (some centres not stated),z-score,[1],1.21 (inactive)
same,outcome,[13],inactive
same,outcome,[2],inactive
same,outcome,[3],inactive
same,outcome,[8],inactive
same,outcome,[9],inactive
same,outcome,[5],inactive
same,outcome,[10],inactive
same,outcome,[11],inactive
same,remaining NAD,[6],10 nM (inactive)
same,z-score,[7],0.01 (inactive)
Cc1c(C(=O)NN2CCCCC2)nn(-c2ccc(Cl)cc2Cl)c1-c1ccc(I)cc1,z-score,[1],0.177 (inactive)
same,z-score,[7],-1.88 (inactive) and -0.83 (inactive)
